{"source": "the supplement of paper PMC12494721", "note": "Counter-ions that a name gives are not always drawn."}
{"tested_on": "Ruminococcus gnavus DSM 108212", "assay": "fold change of 2-Phenylethylamine concentration vs plate DMSO controls (fold change (ratio)); higher = more amine produced, active = hit call of the paper (significant change in both replicates, either direction)", "conditions": "20 µM; incubation time: 27 h, anaerobic, 37 °C;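 for the amine columns active = adjusted P below 0.05 in both replicates with a change the same way and a mean fold change under 0.8 or over 1.25; inactive = the rest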", "in_short": "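Anaerobic mGAM cultures of four gut bacterial strains were grown at 37 °C for 27 h in 80 µL wells, starting at OD 0.1 before 1:1 dilution. Compounds were at 20 µM final (sweeteners 50 µM). Whole cultures were extracted with cold acetonitrile/methanol containing 0.1% formic acid and centrifuged. Amines were quantified by LC–triple-quadrupole MS (dynamic MRM) against external calibration curves and drift-corrected within batch. Each value is the fold change versus plate DMSO controls, averaged over 2 biological replicates.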"}
{"molecule": "CS(=O)(=O)NC(=O)c1cc(Oc2ccc(C(F)(F)F)cc2Cl)ccc1[N+](=O)[O-]", "fold change of 2-Phenylethylamine concentration": "0.99 (inactive)"}
{"molecule": "C#C[C@]1(O)C=C[C@H]2[C@@H]3CCC4=CC(=O)CC[C@@H]4[C@H]3CC[C@@]21CC", "note": "[Gestodene]", "fold change of 2-Phenylethylamine concentration": "0.977 (inactive)"}
{"molecule": "ClC1C(Cl)C(Cl)C(Cl)C(Cl)C1Cl", "note": "(configuration not stated)", "fold change of 2-Phenylethylamine concentration": "0.979 (inactive)"}
{"molecule": "CCOC(=O)OC1=C(c2cc(C)ccc2C)C(=O)N[C@]12CC[C@@H](OC)CC2", "fold change of 2-Phenylethylamine concentration": "1.04 (inactive)"}
{"molecule": "N#Cc1cc(Br)c(O)c(Br)c1", "fold change of 2-Phenylethylamine concentration": "1.01 (inactive)"}
{"molecule": "O=C(CCCN1CCC2(CC1)C(=O)NCN2c1ccccc1)c1ccc(F)cc1", "note": "[Spiperone]", "fold change of 2-Phenylethylamine concentration": "1.04 (inactive)"}
{"molecule": "CNC(=O)Oc1cccc(/N=C/N(C)C)c1", "fold change of 2-Phenylethylamine concentration": "0.934 (inactive)"}
{"molecule": "CN(C)C(CSS(=O)(=O)O)CSS(=O)(=O)O", "fold change of 2-Phenylethylamine concentration": "0.987 (inactive)"}
{"molecule": "CN1[C@@H]2C[C@@H](OC(=O)[C@H](CO)c3ccccc3)C[C@H]1[C@@H]1O[C@@H]12", "note": "[Scopolamine hydrochloride]", "fold change of 2-Phenylethylamine concentration": "1.12 (inactive)"}
{"molecule": "COP(=S)(OC)Oc1nc(Cl)c(Cl)cc1Cl", "fold change of 2-Phenylethylamine concentration": "0.866 (inactive)"}
{"molecule": "C#CCN(C)[C@H](C)Cc1ccccc1", "note": "[Selegiline hydrochloride]", "fold change of 2-Phenylethylamine concentration": "1.06 (inactive)"}
{"molecule": "C[N+]1(C)CCCC(OC(=O)C(O)(c2ccccc2)c2ccccc2)C1", "note": "(configuration not stated) [Mepenzolate bromide]", "fold change of 2-Phenylethylamine concentration": "1.02 (inactive)"}
{"molecule": "CCNc1nc(Cl)nc(NC(C)C)n1", "fold change of 2-Phenylethylamine concentration": "1.1 (inactive)"}
{"molecule": "CCc1cc(C)cc(CC)c1-c1c(OC(=O)C(C)(C)C)n2n(c1=O)CCOCC2", "fold change of 2-Phenylethylamine concentration": "0.985 (inactive)"}
{"molecule": "COP(=O)(NC(C)=O)SC", "note": "(configuration not stated)", "fold change of 2-Phenylethylamine concentration": "1 (inactive)"}
{"molecule": "CC[C@H]1CCC[C@H](O[C@H]2CC[C@H](N(C)C)[C@@H](C)O2)[C@@H](C)C(=O)C2=C[C@@H]3[C@@H](C=C(C)[C@@H]4C[C@@H](O[C@@H]5O[C@@H](C)[C@H](OC)[C@@H](OC)[C@H]5OC)C[C@@H]34)[C@@H]2CC(=O)O1.CC[C@H]1CCC[C@H](O[C@H]2CC[C@H](N(C)C)[C@@H](C)O2)[C@@H](C)C(=O)C2=C[C@H]3[C@@H]4C[C@H](O[C@@H]5O[C@@H](C)[C@H](OC)[C@@H](OC)[C@H]5OC)C[C@H]4C=C[C@H]3C2CC(=O)O1", "fold change of 2-Phenylethylamine concentration": "0.982 (inactive)"}
{"molecule": "C[C@@H]1C[C@@H]([C@H](O)CC2CC(=O)NC(=O)C2)C(=O)[C@@H](C)C1", "note": "[Cycloheximide]", "fold change of 2-Phenylethylamine concentration": "0.95 (inactive)"}
{"molecule": "c1ccc2c(c1)cc1ccc3cccc4ccc2c1c34", "note": "[Benzo[a]pyrene]", "fold change of 2-Phenylethylamine concentration": "1.04 (inactive)"}
{"molecule": "N#Cc1sc2c(=O)c3ccccc3c(=O)c=2sc1C#N", "fold change of 2-Phenylethylamine concentration": "0.827 (inactive)"}
{"molecule": "Cc1cccc2sc3nncn3c12", "fold change of 2-Phenylethylamine concentration": "0.992 (inactive)"}
{"molecule": "CCC1(C)CC(=O)NC(=O)C1", "note": "[Bemegride]", "fold change of 2-Phenylethylamine concentration": "1.03 (inactive)"}
{"molecule": "CCOP(=S)(OCC)Oc1cc(C)nc(C(C)C)n1", "fold change of 2-Phenylethylamine concentration": "1 (inactive)"}
{"molecule": "CN1CCN(C(=O)OC2c3nccnc3C(=O)N2c2ccc(Cl)cn2)CC1", "note": "(configuration not stated) [Zopiclone]", "fold change of 2-Phenylethylamine concentration": "0.988 (inactive)"}
{"molecule": "CO[C@]12C[C@@H](COC(=O)c3cncc(Br)c3)CN(C)[C@@H]1Cc1cn(C)c3cccc2c13", "note": "[Nicergoline]", "fold change of 2-Phenylethylamine concentration": "0.888 (inactive)"}
{"molecule": "CCOP(=S)(OCC)Oc1nc(Cl)c(Cl)cc1Cl", "fold change of 2-Phenylethylamine concentration": "0.873 (inactive)"}
{"molecule": "C[N+](C)(C)CCCCCCCCCC[N+](C)(C)C", "note": "[Decamethonium bromide]", "fold change of 2-Phenylethylamine concentration": "1.11 (inactive)"}
{"molecule": "C[C@]12COC(=O)C[C@@H]1CC[C@@H]1[C@@H]2CC[C@@]2(C)[C@H]1CC[C@]2(C)O", "note": "[Oxandrolone]", "fold change of 2-Phenylethylamine concentration": "1.06 (inactive)"}
{"molecule": "OC(Cc1ccccc1Cl)(Cn1nc[nH]c1=S)C1(Cl)CC1", "note": "(configuration not stated)", "fold change of 2-Phenylethylamine concentration": "0.951 (inactive)"}
{"molecule": "NCC1(CC(=O)O)CCCCC1", "note": "[Gabapentin]", "fold change of 2-Phenylethylamine concentration": "1.07 (inactive)"}
{"molecule": "CC(C)C[C@H]1C(=O)N2CCC[C@H]2[C@]2(O)O[C@](NC(=O)[C@@H]3C=C4c5cccc6[nH]c(Br)c(c56)C[C@H]4N(C)C3)(C(C)C)C(=O)N12", "note": "[Bromocryptine mesylate]", "fold change of 2-Phenylethylamine concentration": "1 (inactive)"}
{"molecule": "NCC(O)c1ccc(O)cc1", "note": "(configuration not stated) [Octopamine hydrochloride]", "fold change of 2-Phenylethylamine concentration": "0.875 (inactive)"}
{"molecule": "NCC(CC(=O)O)c1ccc(Cl)cc1", "note": "(configuration not stated) [Baclofen]", "fold change of 2-Phenylethylamine concentration": "1.11 (inactive)"}
{"molecule": "CC1(C)C(C=C(Cl)Cl)C1C(=O)OC(C#N)c1cccc(Oc2ccccc2)c1", "note": "(mixture of isomers)", "fold change of 2-Phenylethylamine concentration": "1 (inactive)"}
{"molecule": "C#CCN1C(=O)COc2cc(F)c(N3C(=O)C4=C(CCCC4)C3=O)cc21", "fold change of 2-Phenylethylamine concentration": "0.969 (inactive)"}
{"molecule": "CN1COCN(Cc2cnc(Cl)s2)/C1=N\\[N+](=O)[O-]", "fold change of 2-Phenylethylamine concentration": "0.88 (inactive)"}
{"molecule": "CCNC1(c2cccs2)CCCCC1=O", "note": "(configuration not stated) [Tiletamine hydrochloride]", "fold change of 2-Phenylethylamine concentration": "1 (inactive)"}
{"molecule": "Cc1cc(C(C#N)c2ccc(Cl)cc2)c(Cl)cc1NC(=O)c1cc(I)cc(I)c1O", "note": "(configuration not stated)", "fold change of 2-Phenylethylamine concentration": "0.11 (active)"}
